# From PubChem BioAssay AID1159580 (chemical genetic matrix, 2015)
# About 2,000 (36%) of roughly 5,500 compounds were called active. About 18% were inconclusive and are not listed. Some of the results follow. A number with no mark means an inactive call. Rule as the data show it: active = normalized growth mostly below about 0.91 (no sharp cut-off); inconclusive = no clear call, values can overlap the other calls; inactive = mostly above about 0.92.
# Test: chemical genetic growth profiling, strain panel (AID 1159580);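 also: tested at 20 µM; growth read once vehicle control cultures reached saturation at 30 °C; 1 = growth at the plate median or of vehicle wells; lower values mean less growth of the strain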
# Conditions: S. cerevisiae deletion strains, growth OD
smiles,measurement,setting,value
CC(=O)c1cc(CC=C(C)C)c(O)c(CC=C(C)C)c1,normalized growth,"locus YAL013W, strain DEP1, hits give low values",0.924
same,normalized growth,"locus YAL021C, strain ccr4, hits give low values",1
same,normalized growth,"locus YAL026C, strain drs2, hits give low values",1.01
same,normalized growth,"locus YAL030W, strain snc1, hits give low values",1.01
same,normalized growth,"locus YBL061C, strain skt5, hits give low values",1
same,normalized growth,"locus YBR009C, strain hhf1, hits give low values",1
same,normalized growth,"locus YBR021W, strain FUR4, hits give low values",1.42 [resistant] (active)
same,normalized growth,"locus YBR023C, strain chs3, hits give low values",1
same,normalized growth,"locus YBR171W, strain sec66, hits give low values",1.01
same,normalized growth,"locus YBR229C, strain ROT2, hits give low values",0.989
same,normalized growth,"locus YBR231C, strain swc5, hits give low values",1
same,normalized growth,"locus YBR279W, strain paf1, hits give low values",1.02
same,normalized growth,"locus YCL011C, strain gbp2, hits give low values",1.01
same,normalized growth,"locus YCL016C, strain dcc1, hits give low values",1.01
same,normalized growth,"locus YCL029C, strain bik1, hits give low values",0.96
same,normalized growth,"locus YCL061C, strain MRC1, hits give low values",1.01
same,normalized growth,"locus YCL069W, strain vba3, hits give low values",1
same,normalized growth,"locus YCR088W, strain abp1, hits give low values",1
same,normalized growth,"locus YDL005C, strain med2, hits give low values",1.02
same,normalized growth,"locus YDL035C, strain GPR1, hits give low values",0.947
same,normalized growth,"locus YDL040C, strain nat1, hits give low values",1.01
same,normalized growth,"locus YDL074C, strain BRE1, hits give low values",0.797
same,normalized growth,"locus YDL101C, strain DUN1, hits give low values",0.945
same,normalized growth,"locus YDL134C, strain PPH21, hits give low values",0.987
same,normalized growth,"locus YDL185W, strain tfp1, hits give low values",0.927
same,normalized growth,"locus YDL192W, strain arf1, hits give low values",0.919
same,normalized growth,"locus YDR001C, strain nth1, hits give low values",1
same,normalized growth,"locus YDR069C, strain doa4, hits give low values",1
same,normalized growth,"locus YDR101C, strain arx1, hits give low values",0.969
same,normalized growth,"locus YDR137W, strain rgp1, hits give low values",0.939
same,normalized growth,"locus YDR150W, strain NUM1, hits give low values",0.969
same,normalized growth,"locus YDR159W, strain sac3, hits give low values",1.02
same,normalized growth,"locus YDR162C, strain NBP2, hits give low values",0.665 (active)
same,normalized growth,"locus YDR195W, strain ref2",1.06
same,normalized growth,"locus YDR297W, strain sur2, hits give low values",1.01
same,normalized growth,"locus YDR318W, strain mcm21, hits give low values",0.971
same,normalized growth,"locus YDR334W, strain swr1, hits give low values",1.01
same,normalized growth,"locus YDR335W, strain msn5, hits give low values",1.02
same,normalized growth,"locus YDR388W, hits give low values",0.977
same,normalized growth,"locus YDR392W, strain spt3, hits give low values",0.977
same,normalized growth,"locus YDR502C, strain sam2, hits give low values",0.955
same,normalized growth,"locus YEL003W, strain gim4, hits give low values",1.01
same,normalized growth,"locus YEL037C, strain rad23, hits give low values",1
same,normalized growth,"locus YEL061C, strain CIN8 (second series), hits give low values",1.01
same,normalized growth,"locus YEL061C, strain CIN8, hits give low values",0.989
same,normalized growth,"locus YER015W, strain faa2, hits give low values",1
same,normalized growth,"locus YER016W, strain bim1, hits give low values",1.01
same,normalized growth,"locus YER110C, hits give low values",0.966
same,normalized growth,"locus YER111C, strain swi4, hits give low values",1.02
same,normalized growth,"locus YER155C, strain BEM2 (second series), hits give low values",1.03
same,normalized growth,"locus YER155C, strain BEM2, hits give low values",1
same,normalized growth,"locus YER167W, strain BCK2, hits give low values",0.992
same,normalized growth,"locus YFR010W, strain ubp6, hits give low values",1.01
same,normalized growth,"locus YGL078C, strain dbp3, hits give low values",0.984
same,normalized growth,"locus YGL086W, strain mad1, hits give low values",0.953
same,normalized growth,"locus YGL167C, strain pmr1, hits give low values",0.987
same,normalized growth,"locus YGL173C, strain kem1, hits give low values",1.01
same,normalized growth,"locus YGL227W, strain vid30, hits give low values",1.01
same,normalized growth,"locus YGL240W, strain doc1, hits give low values",1.03
same,normalized growth,"locus YGL248W, strain PDE1, hits give low values",0.93
same,normalized growth,"locus YGL253W, strain hxk2, hits give low values",1.01
same,normalized growth,"locus YGR078C, strain PAC10, hits give low values",0.922
same,normalized growth,"locus YGR135W, strain pre9, hits give low values",0.978
same,normalized growth,"locus YGR252W, strain gcn5, hits give low values",0.921
same,normalized growth,"locus YHR013C, strain ard1, hits give low values",1.06
same,normalized growth,"locus YHR027C, strain rpn1, hits give low values",1
same,normalized growth,"locus YHR030C, strain SLT2, hits give low values",0.878 (active)
same,normalized growth,"locus YHR079C, strain IRE1 (second series), hits give low values",0.97
same,normalized growth,"locus YHR094C, strain hxt1, hits give low values",0.982
same,normalized growth,"locus YHR129C, strain ARP1, hits give low values",0.97
same,normalized growth,"locus YHR142W, strain chs7, hits give low values",0.995
same,normalized growth,"locus YHR200W, strain rpn10, hits give low values",0.963
same,normalized growth,"locus YIL066C, strain RNR3, hits give low values",0.965
same,normalized growth,"locus YIL073C, strain SPO22, hits give low values",0.846
same,normalized growth,"locus YIL125W, strain kgd1, hits give low values",0.984
same,normalized growth,"locus YIR030C, strain dcg1, hits give low values",0.98
same,normalized growth,"locus YJL092W, strain hpr5, hits give low values",1.01
same,normalized growth,"locus YJL095W, strain BCK1 (second series), hits give low values",1.01
same,normalized growth,"locus YJL095W, strain BCK1, hits give low values",0.9
same,normalized growth,"locus YJL115W, strain asf1, hits give low values",1.02
same,normalized growth,"locus YJL129C, strain trk1, hits give low values",0.974
same,normalized growth,"locus YJL134W, strain LCB3, hits give low values",0.983
same,normalized growth,"locus YJL154C, strain vps35, hits give low values",1.02
same,normalized growth,"locus YJL164C, strain tpk1, hits give low values",0.999
same,normalized growth,"locus YJL166W, strain qcr8, hits give low values",1.02
same,normalized growth,"locus YJL168C, strain set2, hits give low values",0.984
